For 35 molecules, composite z-score results are on record in PubChem BioAssay.

The test system of the test is XIP peptide (Xip251-270). Put plainly: small-molecule binders of XIP peptide, primary screen, biochemical, small-molecule microarray, fluorescence 635/667 nm, 0.5 µg/mL protein (AID 1183). The following applies: small-molecule microarray binding, fluorescence 635 nm; higher = more signal.
Regarding `C=CCN1C(=O)[C@@]2(O[C@@H](CCO)[C@H]([Si](C)(C)c3ccc(OC)cc3)[C@H]2C)c2cc(NC(=O)[C@H](C)O)ccc21`, the composite z-score is 0.603.

Turning to `COC(=O)[C@@]1(Cc2ccc(OC)cc2)[C@H]2c3cc(C(=O)N4CCCC4)n(CCF)c3C[C@H]2CN1C(=O)c1ccccc1`, the composite z-score is 0.388.

With `O=C1N(Cc2ccccc2)c2ccccc2[C@H]2OC(c3ccc(OCCCO)cc3)=N[C@@]12CCS(=O)(=O)c1ccccc1`, the composite z-score came out at 0.371.

As to `CC(=O)NCCCC[C@@H]1NC(=O)[C@@H]2C[C@H](C(=O)NCCCC[N+](C)(C)C)[C@H](c3cccc(OCCO)c3)N2C1=O`, the composite z-score was 0.446.

With `COCCCNC(=O)[C@@]1(Cc2ccccc2I)c2ccccc2C(=O)N(Cc2ccccc2Cl)[C@H]1c1ccc(CO)cc1`, the composite z-score came out at 0.595.

In the case of `COCCCNC(=O)[C@@]1(Cc2ccccc2CN=[N+]=[N-])N=C(c2ccc(OCCCO)cc2)O[C@H]1c1ccccc1N=[N+]=[N-]`, the composite z-score was 0.668.

Consider `NCCCCCCNC(=O)[C@H]1C[C@H]2C(=O)N3CCC[C@H]3C(=O)N2[C@H]1c1ccc(O)cc1`, for which the composite z-score was found to be 0.451.

For `C=C(/C(=C/C[C@@H](OC(=O)c1ccncc1)c1cccc(OCCO)c1)c1cc(C(=O)OC)ccc1OC)C(C)C`, the composite z-score was 0.723.

For the molecule `CN1C(=O)C2C=CC(C(O)COCc3ccccc3)N(Nc3ccccc3)C2C1=O` (stereo not given), the composite z-score came to 0.311.

Regarding `C=C[C@@H](O)[C@H]1CC(c2ccccc2)=NO1`, the composite z-score was -0.299.

With `COC(=O)[C@@]1(Cc2ccc(OC)cc2)[C@H]2c3cc(C(=O)N(C)C)n(CCF)c3C[C@H]2CN1C(=O)c1ccccc1`, the composite z-score was 0.449.

As for `C=CCC(OC(C)=O)[C@@H]1[C@@H](N(Cc2ccc(-c3cccc(C(F)(F)F)c3)o2)C(=O)c2cccc3ccccc23)c2cc(OCCCO)ccc2N1C(=O)c1ccc(-c2ccccc2)cc1` (stereo not given in full), the composite z-score was -0.131.

On to `COc1cc(NN2C(C(O)c3ccc(I)cc3)C=CC3C(=O)N(C)C(=O)C32)cc(OC)c1OC` (stereo not given), for which the composite z-score was -0.064.

`C=CCC(OC(C)=O)[C@@H]1[C@@H](N(Cc2cccc3ccccc23)C(=O)Cc2ccc(F)cc2)c2cc(OCCCO)ccc2N1C(=O)Cc1ccc(OC)cc1` (stereo not given in full): the composite z-score is -0.189.

Turning to `C=CCOC(=O)[C@@H]1[C@H]2C(=O)O[C@H](c3ccccc3)[C@H](c3ccccc3)N2[C@H](c2ccc(OCCOC(=O)[C@H]3C[C@H]4C(=O)N[C@@H](Cc5ccccc5)C(=O)N4[C@H]3c3cccc(OCCO)c3)cc2)[C@@]12C(=O)Nc1ccc(I)cc12`, the composite z-score stood at 0.813.

`CC(C)c1ccc(NN2C(C(O)c3cccs3)C=CC3C(=O)N(c4ccccc4)C(=O)C32)cc1` (stereo not given): the composite z-score is 0.499.

Regarding `CC1CC/C=C\[C@H]2OC34C=CCN(Cc5ccccc5)C(=O)[C@H]3N(CCO)C(=O)[C@@H]4C2C(=O)O1` (stereo not given in full), the composite z-score worked out at 0.108.

Consider `COCCOC(=O)N1C(=O)[C@@]2(c3cc(C#CC4(O)CCCCCC4)ccc31)[C@H](C(=O)N1CCc3cc(OC)c(OC)cc3C1)[C@H]1C(=O)O[C@H](c3ccccc3)[C@H](c3ccccc3)N1[C@@H]2c1ccccc1OCCO`, for which the composite z-score came out at 0.771.

With `COc1ccc([Si](C)(C)[C@H]2[C@H](CC(=O)N3CCC[C@H]3CO)O[C@@]3(C(=O)N(Cc4ccc(N5C(=O)c6cccc7cccc5c67)cc4)c4ccccc43)[C@@H]2C)cc1`, the composite z-score turned out to be 0.803.

Turning to `C=C(C(=O)CC[C@H](OC(=O)c1cccnc1)c1ccc(OCCO)cc1)C(C)C`, the composite z-score was determined as 0.551.

As for `COC(=O)[C@@]1(Cc2ccccc2)[C@H]2c3cc(C(=O)N4CCCC4)n(CCO)c3C[C@H]2CN1C(=O)c1ccccc1`, the composite z-score came out at 0.824.

As to `C=CCNC(=O)[C@H]1[C@@H]2C(=O)O[C@@H](c3ccccc3)[C@@H](c3ccccc3)N2[C@@H](c2ccc(OCCO)cc2)[C@]12C(=O)N(C(=O)OCCOC)c1ccc(C#CC3=CCCCC3)cc12`, the composite z-score came to 0.799.

`O=C1C2C=CC(C(O)c3cccc4ccccc34)N(Nc3ccccc3)C2C(=O)N1c1ccccc1` (stereo not given): the composite z-score stood at 0.807.

Take `Cc1ccc(S[C@]2(C(=O)O)CC(=O)N(C3CCCCC3)[C@@H]2c2ccc(CO)cc2)cc1`: the composite z-score came to 0.929.

For `CC(=O)NCCCC[C@@H]1NC(=O)[C@H]2C[C@@H](C(=O)NCCCCCN)[C@@H](c3cccc(OCCO)c3)N2C1=O`, the composite z-score came to 0.654.

`C=C(CCCC)/C(=C/C[C@@H](OC(=O)c1ccncc1)c1ccccc1OCCO)c1cc(C(=O)OC)ccc1OC`: the composite z-score is -0.127.

In the case of `C=CC[C@]1(C(=O)N2CCOCC2)N=C(c2ccc(OCCCO)cc2)O[C@H]1c1ccccc1CN=[N+]=[N-]`, the composite z-score was found to be 0.836.

As to `C=C(C)[C@@H]1CC=C(C(O)C2C=CC3C(=O)N(C4CCCCC4)C(=O)C3N2Nc2ccc(OC)cc2)CC1` (stereo not given in full), the composite z-score is 0.505.

As to `CC1(C)[C@@H]2CC(C(O)C3C=CC4C(=O)N(c5ccccc5)C(=O)C4N3Nc3ccccc3F)=C[C@@H]1C2` (stereo not given in full), the composite z-score was 0.458.

For the molecule `[N-]=[N+]=NCc1ccccc1[C@H]1OC(c2ccc(OCCCO)cc2)=N[C@@]1(Cc1ccccc1N=[N+]=[N-])C(=O)N1CCCCC1`, the composite z-score turned out to be 0.831.

`CC(C)N1CC=CC23O[C@@H]4C=CCOC(=O)[C@@H]4[C@H]2C(=O)N(CCCCCCO)[C@@H]3C1=O` (stereo not given in full): the composite z-score is -0.262.

For the molecule `CN1C(=O)C2C=CC(C(O)C3CCCCC3)N(N(c3ccccc3)c3ccccc3)C2C1=O` (stereo not given), the composite z-score is 0.63.

`CC(C)(C)OC(=O)CC[C@]1(C(=O)O)COC(c2ccc(OCCCO)cc2)=N1`: the composite z-score amounted to 0.532.

Turning to `O=C1O[C@H](c2ccccc2)[C@H](c2ccccc2)N2[C@H]1[C@@H](C(=O)N1CCN(c3ncccn3)CC1)[C@]1(C(=O)Nc3ccc(C#CCCO)cc31)[C@H]2c1ccc(OCCO)cc1`, the composite z-score worked out at 0.853.

Turning to `CN1C(=O)C2C=CC(C(O)c3cccc4ccccc34)N(NC(=O)OC(C)(C)C)C2C1=O` (stereo not given), the composite z-score worked out at 0.586.
